Active and inactive are the calls of the source. Rule for the calls: active = hit-call score of the fitted dose curve at least 0.9, where 1 is the maximum; inconclusive = response in the unintended direction; inactive = score below 0.9.

The AC50 is the concentration giving half of the maximal activity seen.

A short description of this experiment: Tanguay_ZF_120hpf_ActivityScore_legacy: (Legacy) Oregon State University Tanguay Lab 120 Hour Post-fertilization zebrafish Assay Score for Activity (AID 2283742).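 For AC50: dechorionated Tropical 5D wild-type zebrafish embryos held singly per well; static exposure from 6 hpf until 120 hpf at 28 °C.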 The method, boiled down:
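Embryos are staged, enzymatically dechorionated at 4 hpf, placed individually at 6 hpf, then held in test chemical (0.64% DMSO) at 28C until 120 hpf. Mortality and malformations are scored by brightfield, with non-mortality endpoints skipped for dead embryos.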
Take `O=C(NO)C1(NS(=O)(=O)c2ccc(Oc3ccc(F)cc3)cc2)CCOCC1`: the compound was called inactive.
For `CCCCCCCC/C=C\CCCCCCCC(=O)OC[C@@H](O)[C@H]1OC[C@H](O)[C@H]1O`, the result was inactive.
For `CCCCCCCCCCCCCCCCOS(=O)(=O)O`, the result was inactive.
For the compound `O=C(O)c1cccc(C[C@@H]2COc3ccc(OCc4nc5cc(F)ccc5s4)cc3[C@@H]2O)c1`, the AC50 was 37.3 µM (active).
For `CNC(C)=O`, the compound was classed as inactive.
On the same count and under the same terms, under `CCCc1ccccc1` stands “inactive”.
Same read-out and setting: then `CCCCCOC(C)=O`, with “inactive”.
In the case of `c1ccc(C(O[C@@H]2CCCN(CCc3ccc4c(c3)OCO4)C2)c2ccccc2)cc1`, the AC50 is 36.3 µM (active).
`c1ccc2ncccc2c1`: the result was inactive.
Take `CC(C)CC(C)O` (stereo not given): the compound was called inactive.
Same read-out and setting: under `CCc1ccc(O)c(C(C)(C)C)c1` stands “inactive”; under `O=C(O)c1cccc(C(=O)O)c1`, “inactive”; under `NNC(=O)c1ccncc1`, “inactive”.
For the compound `CCCCCCCC1CCC(=O)O1` (stereo not given), the concentration at half-maximal activity (AC50) is 43.7 µM (active).
Turning to `OC(CCl)CCl`, the compound was called inactive.
For `C=CN1CCCC1=O`, the call was inactive.
Still for that read-out and setting: then `O=C(O)c1ccc2c(c1)nc(C(=O)NC1CCN(C3CC3)CC1)n2Cc1cc(-c2ccc(Cl)s2)on1`, with “inactive”.
On the same count and under the same terms, under `CC(C)CCCCCCOC(=O)C1CCCCC1C(=O)OCCCCCCC(C)C` (stereo not given) stands “inactive”; under `CCCCCCOC(=O)CC(CC(=O)OCCCCCC)(OC(=O)CCC)C(=O)OCCCCCC`, “inactive”.
On the same count and under the same terms, then `CCc1cccc(CC)c1N`, with “inactive”; and `COCc1nnc(-c2ccc[n+]([O-])c2)n1-c1c(Cl)c(Cl)cc2[nH]c(=O)c(=O)[nH]c12`, with “inactive”.
As for `Cc1nccn1-c1ccc(Sc2cccc(C3(C(N)=O)CCOCC3)c2)cc1`, the compound was called inactive.
Still for that read-out and setting: under `OCCOCCOCCO` stands “inactive”.
On the same count and under the same terms, under `NC(N)=O` stands “inactive”; under `CC(=O)c1ccccc1`, “inactive”.
With `OC[C@H]1O[C@@H]2O[C@H]3[C@H](O)[C@@H](O)[C@@H](O[C@H]4[C@H](O)[C@@H](O)[C@@H](O[C@H]5[C@H](O)[C@@H](O)[C@@H](O[C@H]6[C@H](O)[C@@H](O)[C@@H](O[C@H]7[C@H](O)[C@@H](O)[C@@H](O[C@H]1[C@H](O)[C@H]2O)O[C@@H]7CO)O[C@@H]6CO)O[C@@H]5CO)O[C@@H]4CO)O[C@@H]3CO`, the outcome was inactive.
In the case of `CCOC(N)=O`, the compound was classed as inactive.
Same read-out and setting: under `CC1(C)C(=O)N(Cl)C(=O)N1Cl` stands “inactive”.
For the compound `OCc1ccccc1`, the result was inactive.
Still for that read-out and setting: then `Cc1ccc(S(=O)(=O)NC(=O)NN2CCCCCC2)cc1`, with “inactive”.
As to `COc1cc(C(C)C)c2c(c1)S(=O)(=O)N(COc1cc(=O)n3cccc(OCCN4CCCCC4)c3n1)C2=O`, the AC50 is 7.72 µM (active).
Regarding `CCCCOC(=O)c1ccccc1`, the result was inactive.
On the same count and under the same terms, then `OC[C@H]1O[C@@](CO)(O[C@H]2O[C@H](CO)[C@@H](O)[C@H](O)[C@H]2O)[C@@H](O)[C@@H]1O`, with “inactive”.
On the same count and under the same terms, under `OCC(CO)(CO)CO` stands “inactive”; under `NC(=O)N(O)[C@@H]1COc2cc(OCc3ccccc3)ccc21`, “inactive”.

These data come from PubChem BioAssay (EPA / NIEHS).
